Assay outcomes deposited in PubChem BioAssay by Fisher Drug Discovery Resource Center.
The sample as a whole holds a higher share of hits than the screen did.
mcGAS MS inh: blocks mouse cGAS cGAMP production. Q8C6L5. recombinant mouse cGAS, cGAMP by RapidFire MS. inhibition, % at 12.5 µM. hit rate 0.18% among 130,000. AID 1259397;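 active means inhibition of cGAS enzyme activity at or above 60%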;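 further: enzyme stimulated by 45 bp dsDNA with ATP and GTP substrates; cGAMP share of summed cGAMP plus half ATP and half GTP signals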
Target sequence (Q8C6L5 whole entry, looked up): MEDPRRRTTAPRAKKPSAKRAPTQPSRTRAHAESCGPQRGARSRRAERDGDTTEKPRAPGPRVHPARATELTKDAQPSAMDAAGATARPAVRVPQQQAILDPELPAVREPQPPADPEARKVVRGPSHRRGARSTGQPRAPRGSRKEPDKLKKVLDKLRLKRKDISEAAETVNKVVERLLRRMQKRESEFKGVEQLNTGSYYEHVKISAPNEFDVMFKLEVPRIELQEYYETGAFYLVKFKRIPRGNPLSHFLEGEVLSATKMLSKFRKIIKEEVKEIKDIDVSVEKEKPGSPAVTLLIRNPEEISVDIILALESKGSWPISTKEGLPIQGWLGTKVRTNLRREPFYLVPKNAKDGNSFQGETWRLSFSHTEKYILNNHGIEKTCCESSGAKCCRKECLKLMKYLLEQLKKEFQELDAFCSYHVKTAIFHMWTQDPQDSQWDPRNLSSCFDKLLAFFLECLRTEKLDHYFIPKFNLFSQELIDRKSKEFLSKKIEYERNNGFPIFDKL
An asterisk follows results filed as active; ! = not confirmed by another sample.

SMILES | mcGAS MS inh
COC(=O)C1=C(C)NC(C)=C(C(=O)OCC(C)C)C1c1ccccc1[N+](=O)[O-] (stereo not drawn) | 65*!
CCOc1cc2c(cc1/C=C/c1n[nH]c(=O)c(C#N)c1C)OC(C)C2 (stereo not drawn) | 0
C=CCSc1ccccc1NC(=O)CSc1ncc(C#N)c(N)n1 | -2
O=S1(=O)CCCN(Cn2nc(-c3cccs3)oc2=S)CC1 | -4
COc1cc(CSc2nnnn2-c2ccccc2)ccc1OC(F)F | 0
c1ccc(-n2nnnc2SCc2ccc3nonc3c2)cc1 | -3
O=C(O)C12CC3CC(CC(C3)C1)C2 | -3
O=C1Nc2ccc(Br)cc2/C1=c1/sc2n(c1=O)CCN=2 | 81*
COCCN1CCN(C(=O)CCc2nnc(CCc3ccc(OC)cc3)o2)CC1 | -2
CNC(=O)Cc1noc(-c2cc3c(s2)CCCCCC3)n1 | -16
Cc1ccccc1CC(C)(C)NC(=O)NCCn1ccnc1 | -5
COCCNc1ncc2c(n1)c(=O)c(C#N)c1[nH]c3ccc(Br)cc3c(=O)n12 | 25
O=C(O)C=Cc1ccc([N+](=O)[O-])o1 | 2
O=C(O)c1ccccc1CN1CCCCC1CCn1cccn1 (stereo not drawn) | -16
N[C@@H](Cc1cc(-c2ccc(Cl)cc2Cl)cc(CP(=O)(O)O)c1O)C(=O)O | 70*
CS(=O)(=O)NCCN1CCC(CCc2ccc(O)cc2)CC1 | -2
O=C(O)C1CSC(c2cc(Br)ccc2O)N1 (stereo not drawn) | -2
O=C(O)c1cc(O)c2c(O)c3c(O[C@H]4O[C@H](CO)[C@@H](O)[C@H](O)[C@H]4O)cccc3c(-c3c4cc(C(=O)O)cc(O)c4c(O)c4c(O[C@H]5O[C@H](CO)[C@@H](O)[C@H](O)[C@H]5O)cccc34)c2c1 | 82*!
Nc1c(C=C2C=CC(=O)C=C2)c(=O)nc2sc(-c3ccccc3)nn12 | 51
Cc1ccc(CN(C(=O)[C@H](N)c2ccccc2)C2CC2)s1 | -5
CC(C)C(C)NC(=O)c1ccc2c(c1)S(=O)(=O)Nc1ncnn1-2 (stereo not drawn) | 2
CCOc1ccccc1-c1nc(Sc2oc(C=O)cc2Br)n[nH]1 | 2
CNc1ccc2ncc(-c3ccccc3F)n2n1 | 15
Cc1oc2ncn(C)c(=O)c2c1C(=O)Nc1cccc(COCC2CC2)c1 | 94*
Cc1nc(CC(=O)NCCc2c[nH]c3c(C)cccc23)c(C)s1 | 6
SMILES | mcGAS MS inh
Cc1nc2ccccc2c(C)c1CC(=O)NCCCn1ccnc1 | -7
Cc1nc2c3ccccc3ncn2n1 | -2
CC(CNC(=O)Cn1nnnc1CN1CCCCCC1)Oc1cccnc1 (stereo not drawn) | 2
Cn1ncc2c(=O)[nH]c(CN3CCCN(c4ccccc4)CC3)nc21 | -12
Cn1ccsc1=NC(=O)c1ccc(NC(=O)OC(C)(C)C)cc1 | -14
O=C(NC1CC1)C1CCN(S(=O)(=O)N2CCOCC2)CC1 | -1
COc1cc2c(cc1OC)C(=O)N(C)C(c1ccc(F)cc1)N2 (stereo not drawn) | -11
Cc1cc(O)c(C=O)c2c1C(=O)Oc1c(C)c(O)c3c(c1O2)C(O)OC3=O (stereo not drawn) | 85*
O=c1oc2ccc(O)cc2c2c1NCCC2 | -26
O=C(c1c(O)c2ccccc2oc1=O)C1CCC1 | -2
CCc1[nH]c2ccc(CNCc3ccc(F)c(OC)c3)cc2c1C | -9
Cn1c(C(=O)NCC2CCOC2)cc(Cl)c1Cl (stereo not drawn) | -12
O=C(Nc1nc(C23CC4CC(CC(C4)C2)C3)cs1)c1ccc(=O)[nH]n1 | -8
COc1ccccc1NS(=O)(=O)c1cc(F)ccc1F | 4
CCc1sc(C(=O)NNC(=O)C(C)(C)C)cc1C | -3
CNC(=O)CN(Cc1ncc(Cl)n1C)c1ccccc1C | 1
Cn1cc(C(=O)NCc2cccs2)c2n[nH]c(=O)c-2c1 | -1
Nc1ccc(O)c(C(=O)O)c1 | -4
CCN(CC)CCCC(C)NCc1ccccc1OC (stereo not drawn) | -1
CCc1ccc(N2CC(C(=O)NC(C)(C)C)CC2=O)cc1 (stereo not drawn) | -2
O=C(NCc1cccc(COc2ccccc2)c1)c1cnccn1 | -9
S=C(NCc1ccco1)NC1CCSc2ccccc21 (stereo not drawn) | 0
COc1ccc2[nH]c(=O)c(CN3CCC(N4CCCC(O)C4)CC3)cc2c1 (stereo not drawn) | 2
CN1CCN(C2=NC(C(=O)Nc3ccccc3)CC(=O)N2)CC1 (stereo not drawn) | 70*
COc1ccnc(Cn2nc(C3CCNCC3)n(-c3ccccc3)c2=O)c1 | 5
SMILES | mcGAS MS inh
CCOc1cc(C2=NN(c3ccc(C)cc3)C(=O)CC2)ccc1O | 8
CC(C)C(=O)Nc1ccc2c(c1)N(C(=O)c1ccccc1)CCC2 | -7
CCN(CC)CCNc1nc2c(F)cccc2s1 | -29
CC(=O)C1(C)N(O)C(C)(C)C(c2ccc(Cl)cc2)=[N+]1[O-] (stereo not drawn) | -1
COc1cc(/C=C/c2ccc(O)c(OC)c2)ccc1O | -10
Clc1c(-c2nnco2)sc2ccccc12 | -3
C/C(=N\N1CCN(C)CC1)c1c(C(F)(F)F)[nH]n(-c2nc3ccccc3s2)c1=O | -2
O=C1C=CC(=O)N1c1ccccc1 | -6
Fc1ccc(C=NNC2=Nc3cccc4cccc2c34)cc1 | -13
CC(C)NC(=O)Cn1nnc(-c2ccccc2)n1 | 0
CCn1c(C2CCCNC2)nn(Cc2cc(OC)ccn2)c1=O (stereo not drawn) | 61*!
O=C1OCCC1Sc1nc2ccc(Cl)cc2c(=O)n1-c1ccc(F)cc1F (stereo not drawn) | 19
CCCC(=O)Nc1ccc(C2=CSC3=NS(=O)(=O)CCN23)cc1 | -10
Cc1cc(O)c(C2=Nc3cc(C(F)(F)F)ccc3SC(c3ccc(O)c([N+](=O)[O-])c3)C2)c(=O)o1 (stereo not drawn) | 67*
O=C(O)c1c(Cl)cc(C(F)(F)F)cc1Cl | 9
O=C(O)c1sc(Br)c(I)c1I | 78*
CS(=O)(=O)c1ncc2c(n1)c(=O)c(C#N)c1[nH]c3ccccc3c(=O)n12 | 67*
CCN(CC)CCCC(C)Nc1c2ccc(Cl)cc2nc2ccc(OC)cc12 (stereo not drawn) | 68*!
Clc1ccc2c(Oc3ccc(Br)cc3)ccnc2c1 | -20
O=C1c2cccc3cccc(c23)C(=O)N1CCCN(C(=O)C12CC3CC(CC(C3)C1)C2)c1cccc(F)c1 | -8
COc1ccc(C2c3sc(=O)[nH]c3SC3C(=O)NC(=O)C32)cc1 (stereo not drawn) | -2
CC(C)N1CCCC(N2CCCN(CC(=O)N(C)C)CC2)C1=O (stereo not drawn) | -2
CCOC(=O)c1nc2c(N)nc(SC)nc2[nH]c1=O | 45
O=C(N=Nc1c(O)[nH]c2ccc(Br)cc12)c1[nH]nc2c1CCc1ccccc1-2 | -2
COc1cc(C)c(S(=O)(=O)Nc2c(F)cccc2F)cc1OC | 87*
SMILES | mcGAS MS inh
O=C1/C(=C/c2cccnc2)COc2c(F)cccc21 | 73*
Cc1nc2ncc3c(=O)n(-c4ccc5c(c4)OCO5)ccc3n2n1 | -7
O=C(CC1CSc2nc3c(c(=O)n21)CCCC3)NCc1ccc(F)cc1 (stereo not drawn) | -7
COC(=O)c1c(N)sc2c1CCC2 | -7
CN1CCC(N(Cc2ccccc2)C(=O)Nc2ccc(NC(=O)C3CC3)cc2)CC1 | -10
O=c1c(O)c(-c2ccc(O)cc2)oc2cc(O)cc(O)c12 | 11
Cc1cccc(N=Cc2nc(-c3cccc4ccccc34)oc2O)c1 | 88*
CCc1ccc(-c2nc(C(=O)NNC(=O)N3CC(C)OC(C)C3)cs2)cc1 (stereo not drawn) | -1
